Target: HCK
Experiment: pooled miR-30 sensor sort-seq; sequence = guide strand
Details: shRNA

Going from TCGTTGTCCTCAATGACCCGGG to TGATGTTGTAGAGCTCCTCTGG, the sensor-assay potency score (higher = more potent) rises from -0.328 to -0.148.

First: TTCCCTTCCAAATCACAGCTGT
Second: TTTAGTGGTCTCGCTATCCCGG
The sensor-assay potency score (higher = more potent) of the first is higher: 0.224 for the first, -0.689 for the second.

First: TTGTTGTAGGTGGCCATCCAGA
Second: TAGTGGTCTCGCTATCCCGGAT
The sensor-assay potency score (higher = more potent) of the first is lower: -1.38 for the first, -0.53 for the second.

First: TTGGTGTGCTTGTTGTAGGTGG
Second: TTAGTGGTCTCGCTATCCCGGA
The sensor-assay potency score (higher = more potent) of the first is higher: -0.387 for the first, -1.31 for the second.

Going from TTCCTCTAGGACCACCATCTGG to TTTGACCAGCTTGTCATGCTGC, the sensor-assay potency score (higher = more potent) rises from -1.25 to 0.268.

Going from TTCTTCTCCAGCTTGAGGGATT to TTTGAGAATGTATTGCCTCCGA, the sensor-assay potency score (higher = more potent) rises from -0.963 to -0.315.

Target: HCST
Experiment: as above
Details: shRNA

First: AACAAGAGCCTGAAGTGCCAGG
Second: AGACTTTGCCATCTTCTTGGGC
The sensor-assay potency score (higher = more potent) of the first is lower: -0.933 for the first, -0.803 for the second.

Compared with TGTAGACTTTGCCATCTTCTTG, TAGACTTTGCCATCTTCTTGGG is higher in sensor-assay potency score (higher = more potent): -1.11 for the first, -0.36 for the second.

Going from TCTCTCTCCTGGAGTCGTCTGA to TTGATGTAGACTTTGCCATCTT, the sensor-assay potency score (higher = more potent) rises from -1.08 to -0.308.

Going from TGTTGATGTAGACTTTGCCATC to TCTCTCCTGGAGTCGTCTGAGC, the sensor-assay potency score (higher = more potent) rises from -1.89 to -1.45.

Going from ATGAGCAGCGATGCCACCGCAT to TTGCCATCTTCTTGGGCGGGGC, the sensor-assay potency score (higher = more potent) rises from -1.5 to -1.23.

First: TTTGCCATCTTCTTGGGCGGGG
Second: TAGACTTTGCCATCTTGGGCGG
The sensor-assay potency score (higher = more potent) of the first is higher: 0.0264 for the first, -0.81 for the second.

Target: HDGF
Experiment: as above
Details: shRNA

Compared with TTCCACACAGCTCTTTTTCTGG, TTCTCAGAGCTAAACTTCCAAA is lower in sensor-assay potency score (higher = more potent): -0.811 for the first, -1.28 for the second.

Compared with TTTCTCGTTCTTCTCCTTGGCT, TAAGGGAAGAGGTCTTTGGGGC is lower in sensor-assay potency score (higher = more potent): -0.305 for the first, -0.718 for the second.

First: TCTGGTGACAACACTGAGGGGG
Second: TTCTCGTTCTTCTCCTTGGCTG
The sensor-assay potency score (higher = more potent) of the first is higher: 0.602 for the first, -0.535 for the second.

Going from TTCTTTTCCACCTCCATAGGAA to TCAGGCATCTCGTCAATCCGGG, the sensor-assay potency score (higher = more potent) rises from -0.534 to -0.426.

First: TTTCTCTCTGTCCTCTCAGTGG
Second: TAGAACTGAAATCATCTACGGT
The sensor-assay potency score (higher = more potent) of the first is lower: -1.16 for the first, -0.169 for the second.

Going from TCTGGGAGGACTGATAGCCGGA to TTCCCTTCCTCGTCGCTGCTGC, the sensor-assay potency score (higher = more potent) rises from -0.805 to -0.283.

— the OligoGym collection
